From PubChem BioAssay (Tox21)
Results filed as inconclusive are left out. Where a call stands in place of a potency, no number is given. Unmarked numbers belong to inactive results. The source made the active and inactive calls. Calls come from the whole dose curve; as a rule, active = well fitted inhibition curve with a large enough effect in the signal ratio in the repeat runs (not every such curve was filed as active); inconclusive = weak or mixed curves, or effect the other way; inactive = flat fitted curve, though single readings scatter; the % refers to the signal ratio. Bridge positions count the residues as written; N and C are the ends. Square brackets hold non-standard residues; d marks the D form. Peptide text beside a SMILES is read from it. hArg = N=C(N)NCCCC[C@H](N)C(=O)O; Mpa = O=C(O)CCS

Assay: cAMP Responsive Elements (CRE) small molecule antagonists, cell-based qHTS assay (AID 1963591)
Details: CRE-bla HEK293T, beta-lactamase FRET ratio; series mostly up to 92.4 µM
Excerpt: U.S. Tox21 Program National Center for Advancing Translational Sciences [NCATS] Division of Preclinical Innovation [DPI] U.S. Environmental Protection Agency [EPA] National Institutes of Environmental Health Sciences [NIEHS] National Toxicology Program [NTP] U.S. Food and Drug Administration [FDA] Tox21 Assay Overview: CREB (cyclic-AMP Responsive Element Binding Protein) is a cellular transcription factor. It binds to certain DNA sequences called cAMP Responsive Elements (CRE) and regulates the transcription of the genes. […] This cell line can be used to find agonists/antagonists of the cyclic AMP signaling pathway. The activation of the report gene under culture conditions can be detected by fluorescence intensity. This cell line has been used to screen the Tox21 10K compound library to […].
Tox21 Assay Protocol Summary: CRE-bla Hek 293T cells were suspended in assay medium (DMEM containing 10% dialyzed FBS, 0.1 mM NEAA, 1 mM sodium pyruvate and 25 mM HEPES) and dispensed at 2,000 cells/4 uL /well into 1536-well black wall/clear bottom plates using a Multidrop Combi (ThermoFisher Scientific, Waltham, MA) dispenser. After the assay plates were incubated at 37 C/5% CO2 for 18 hrs, 23 nL of compounds dissolved in DMSO, positive controls or DMSO only was transferred to the assay plate by a pintool workstation (Kalypsys, San Diego, CA), followed by addition of 1 […] uL of 1.25uM NKH477 (0.25 uM as final concentration) in assay medium using a Flying Reagent Dispenser (Aurora Discovery, San Diego, CA). The plates were incubated at 37 C and 5% CO2 for 3 hrs. Then 1 uL of LiveBLAzer B/G FRET substrate (Invitrogen, Carlsbad, CA) was added to each well using Bioraptr Flying Reagent Dispenser (FRD, Aurora Discovery, San Diego, CA). The plates were incubated at room temperature for 2 h.
Potency is the fitted concentration of half-maximal effect.

Q: With `Cc1ccc2nc(-c3ccc(N)cc3)sc2c1S(=O)(=O)O` as the molecule, how does the Potency read?
A: Its Potency is “inactive”.

Q: With `CC(C)OC(=O)CCC(=O)OC(C)C` as the molecule, how does the Potency read?
A: The Potency was “inactive”.

Q: With `N#CCCOCCC#N` as the molecule, how does the Potency read?
A: The Potency was “inactive”.

Q: With `Clc1ccc2nsnc2c1NC1=NCCN1` as the molecule, how does the Potency read?
A: The Potency was “inactive”.

Q: For `OCCN1CCN(CCO)CC1`, which Potency is on record?
A: Its Potency is “inactive”.

Q: Which Potency does the source give for `CCOc1ccc(OCC)c(Cl)c1` here?
A: Its Potency is “inactive”.

Q: For `CCc1ccccc1`, which Potency is on record?
A: The Potency was “inactive”.

Q: Which Potency does the source give for `Cc1ccccc1N=Nc1ccc(N=Nc2c(O)ccc3ccccc23)c(C)c1` here?
A: The Potency was “inactive”.

Q: With `CCOC(=O)C1=C[C@]2(CC)CCCN3CCc4c(n1c1ccccc41)[C@@H]32` as the molecule, how does the Potency read?
A: The Potency was “inactive”.

Q: For `O=C1c2ccccc2C(=O)N1SC1CCCCC1`, which Potency is on record?
A: The Potency was “inactive”.

Q: Which Potency does the source give for `CCCCC[Si](OCC)(OCC)OCC` here?
A: Its Potency is “inactive”.

Q: With `NCCCN1CCOCC1` as the molecule, how does the Potency read?
A: The Potency was “inactive”.

Q: With `CCCCOCC(C)OCC(C)O` (stereo not given) as the molecule, how does the Potency read?
A: The Potency was “inactive”.

Q: Which Potency does the source give for `COc1cc(Cl)ccc1Oc1ccc(Cl)cc1Cl` here?
A: The Potency was “inactive”.

Q: For `c1coc(Cn2cccc2)c1`, which Potency is on record?
A: Its Potency is “inactive”.

Q: Which Potency does the source give for `Cc1c(O)cccc1O` here?
A: The Potency was “inactive”.

Q: With `O=c1[nH][nH]c2ccccc12` as the molecule, how does the Potency read?
A: Its Potency is “inactive”.

Q: For `C1CCC(C(CC2CCCCN2)C2CCCCC2)CC1` (stereo not given), which Potency is on record?
A: Its Potency is 29.8 µM (active).

Q: Which Potency does the source give for `CO[C@]1(NC(=O)CSC(F)F)C(=O)N2C(C(=O)O)=C(CSc3nnnn3CCO)CO[C@H]21` here?
A: Its Potency is “inactive”.

Q: Which Potency does the source give for `CNCC[C@@H](Oc1ccccc1C)c1ccccc1` here?
A: Its Potency is “inactive”.

Q: Which Potency does the source give for `NC(=O)[C@@H]1CSSCCC(=O)N[C@@H](CCCCN=C(N)N)C(=O)NCC(=O)N[C@@H](CC(=O)O)C(=O)N[C@@H](Cc2c[nH]c3ccccc23)C(=O)N2CCC[C@H]2C(=O)N1` ([Mpa][hArg]GDWPC-NH2; disulfide 1-7) here?
A: The Potency was “inactive”.

Q: With `COc1cc(C)nc(-n2nc(C)cc2OC)n1` as the molecule, how does the Potency read?
A: The Potency was “inactive”.

Q: For `CN1CCN(C2=Nc3cc(Cl)ccc3Nc3ccccc32)CC1`, which Potency is on record?
A: The Potency was “inactive”.

Q: For `NC1=NCC2c3ccccc3Cc3ccccc3N12` (stereo not given), which Potency is on record?
A: The Potency was “inactive”.

Q: For `CC[C@@]1(c2ccccc2)NC(=O)N(C)C1=O`, which Potency is on record?
A: Its Potency is “inactive”.

Q: For `CNCCCCOc1ccccc1Cc1ccccc1`, which Potency is on record?
A: Its Potency is “inactive”.

Q: For `O=Cc1ccccc1S(=O)(=O)O`, which Potency is on record?
A: The Potency was “inactive”.

Q: Which Potency does the source give for `Cc1cc(Cl)c(C)cc1Cl` here?
A: Its Potency is “inactive”.

Q: With `Cc1ccc([N+](=O)[O-])c(N)c1` as the molecule, how does the Potency read?
A: The Potency was “inactive”.

Q: Which Potency does the source give for `CC(C)(C(=O)O)c1ccc(C(O)CCCN2CCC(C(O)(c3ccccc3)c3ccccc3)CC2)cc1` (stereo not given) here?
A: The Potency was “inactive”.

Q: For `C1CCC2(CCCCO2)OC1`, which Potency is on record?
A: The Potency was “inactive”.

Q: With `CO[Si](OC)(c1ccccc1)c1ccccc1` as the molecule, how does the Potency read?
A: The Potency was “inactive”.

Q: With `NC(N)=NCCN1CCCCCCC1` as the molecule, how does the activity change, negative = inhibition read?
A: Its activity change, negative = inhibition is 0.0219% [at 0.349 µM].

Q: With `CCCCCCCCCCCCCCCCC(C(=O)O)C(O)(CC(=O)O)C(=O)O` (stereo not given) as the molecule, how does the Potency read?
A: Its Potency is “inactive”.

Q: Which Potency does the source give for `CC(CN=Cc1ccccc1O)N=Cc1ccccc1O` (stereo not given) here?
A: The Potency was “inactive”.

Q: For `COc1cccc(N)c1`, which Potency is on record?
A: The Potency was “inactive”.

Q: With `CCCc1ccc(OC)cc1` as the molecule, how does the Potency read?
A: Its Potency is “inactive”.

Q: For `CC(Oc1c(Cl)cccc1Cl)C1=NCCN1` (stereo not given), which Potency is on record?
A: The Potency was “inactive”.

Q: Which Potency does the source give for `CC(C)C(C)(C)C(C)(C)C(C)(C)S` here?
A: Its Potency is “inactive”.

Q: With `CC(C)=CC(C)(C)C` as the molecule, how does the Potency read?
A: Its Potency is “inactive”.
